# According to PubChem BioAssay AID1984 (Sanford-Burnham Center for Chemical Genomics, 2009):
# The whole screen tested about 290,000 compounds, of which about 35 (0.01%) were called active. Only a selection was taken, and actives are over-represented in it overall. A number with no mark means an inactive call.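 The calls were made as follows: active = EGFP signal decrease of at least 30% at 10 µM or well 3 SD below plate mean, unless failing retest; inactive = the rest, including hits failing retest or dose response.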
# Biological target: p/CIP-EGFP fusion (nuclear receptor coactivator 3, mouse) (UniProt Q05BA5)
# Sequence (Q05BA5 1-1403): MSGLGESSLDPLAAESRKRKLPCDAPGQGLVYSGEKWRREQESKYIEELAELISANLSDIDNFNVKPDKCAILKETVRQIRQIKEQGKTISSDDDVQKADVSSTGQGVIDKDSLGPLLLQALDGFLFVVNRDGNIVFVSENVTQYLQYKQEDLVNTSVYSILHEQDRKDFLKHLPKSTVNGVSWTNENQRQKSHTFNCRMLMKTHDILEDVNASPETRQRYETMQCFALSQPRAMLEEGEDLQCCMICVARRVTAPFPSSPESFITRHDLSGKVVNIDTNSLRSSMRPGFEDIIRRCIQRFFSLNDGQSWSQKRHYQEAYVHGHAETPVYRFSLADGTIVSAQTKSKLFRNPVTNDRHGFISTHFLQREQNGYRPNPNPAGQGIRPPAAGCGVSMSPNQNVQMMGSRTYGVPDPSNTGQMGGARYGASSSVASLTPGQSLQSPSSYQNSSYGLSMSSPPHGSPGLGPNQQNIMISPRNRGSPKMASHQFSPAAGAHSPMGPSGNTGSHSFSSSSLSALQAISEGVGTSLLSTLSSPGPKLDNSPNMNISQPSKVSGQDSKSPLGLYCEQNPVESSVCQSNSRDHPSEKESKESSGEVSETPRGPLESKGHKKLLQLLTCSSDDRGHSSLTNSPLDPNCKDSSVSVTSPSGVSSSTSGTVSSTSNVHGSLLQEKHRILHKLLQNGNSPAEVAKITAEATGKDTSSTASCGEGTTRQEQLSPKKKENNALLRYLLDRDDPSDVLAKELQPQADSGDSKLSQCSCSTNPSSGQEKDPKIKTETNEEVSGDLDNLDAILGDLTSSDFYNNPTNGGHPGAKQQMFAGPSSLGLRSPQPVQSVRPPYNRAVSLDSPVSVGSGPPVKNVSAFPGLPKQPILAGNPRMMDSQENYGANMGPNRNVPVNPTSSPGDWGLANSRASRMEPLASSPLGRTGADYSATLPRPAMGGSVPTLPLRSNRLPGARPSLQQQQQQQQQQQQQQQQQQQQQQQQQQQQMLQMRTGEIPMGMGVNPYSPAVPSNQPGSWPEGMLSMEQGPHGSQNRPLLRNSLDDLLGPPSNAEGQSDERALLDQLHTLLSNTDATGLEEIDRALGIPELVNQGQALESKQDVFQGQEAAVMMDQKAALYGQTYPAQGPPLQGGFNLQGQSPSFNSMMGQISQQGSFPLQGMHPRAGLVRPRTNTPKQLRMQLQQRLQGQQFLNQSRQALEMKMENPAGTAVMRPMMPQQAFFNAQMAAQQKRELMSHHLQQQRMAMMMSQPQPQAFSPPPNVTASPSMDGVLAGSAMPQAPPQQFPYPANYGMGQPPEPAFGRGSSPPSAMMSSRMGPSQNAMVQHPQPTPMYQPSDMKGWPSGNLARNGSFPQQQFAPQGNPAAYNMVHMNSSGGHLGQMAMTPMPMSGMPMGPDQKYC
# Test: compounds lowering mouse p/CIP (NCOA3) protein levels – fluorescence, F442A cells, EGFP fusion, primary screen (AID 1984)
# Conditions: 16 h, at 10 µM, hits give high values
row,SMILES,decrease of EGFP signal
1,CCOc1ccc(S(=O)(=O)N2CCC(c3ccccc3)CC2)cc1C(=O)O,2.8%
2,CCCCn1c(N)c(N(CCOC)C(=O)c2oc3ccc(OC)cc3c2C)c(=O)[nH]c1=O,9.8%
3,C=CCc1cc(C)ccc1OCCCn1ccnc1,10.1%
4,O=[N+]([O-])c1ccc2oc(-c3cccc(O)c3)nc2c1,7.6%
5,O=C(CN1CCN(S(=O)(=O)c2ccc(Br)cc2)CC1)Nc1ccccc1C(=O)c1ccccc1,-4.8%
6,O=C(NCCC1=CCCCC1)c1ccc(Cl)c([N+](=O)[O-])c1,-6.4%
7,COc1ccc(N2CCN(C(=O)c3cccs3)CC2)cc1,-8%
8,N#Cc1ccc(C2N=C(c3ccccc3)NO2)cc1 (stereo not given),-11.6%
9,CSCC[C@H](NC(=O)N1CCn2c1nc1ccccc12)C(=O)NCc1ccc2c(c1)OCO2,-3.3%
10,COC(=O)Cn1cnc2scc(-c3ccc(C)c(C)c3)c2c1=O,4.1%
11,C/C(CC(=O)NCc1ccc(Cl)cc1)=N\NC(=O)COc1ccc(C)cc1Br,2.8%
12,CCOc1ccc2c(c1)c(=O)c(S(=O)(=O)c1ccc(C)cc1)cn2CC,-6%
13,CN(C)CCN(C(=O)C1CCCCC1)c1nc2cc3c(cc2s1)OCO3,-21.2%
14,CC1C(=O)N(Cc2ccccc2)c2ccccc2N1C(=O)c1ccccc1 (stereo not given),-15.4%
15,CCc1cccc(NC(=S)N(CCN(C)C)C2CCN(C(C)C)CC2)c1,2.9%
16,Cc1cccc(N2Cc3ccccc3C2=NC(=O)c2ccc(Cl)nc2)c1,-1.5%
17,Cc1cc(-c2nnc(SCC(=O)Nc3ccc(S(N)(=O)=O)cc3)n2N)n[nH]1,-53.2%
18,Cc1ccccc1N(C(=O)CNC(=O)c1cccs1)C(C(=O)NC1CCCC1)c1ccncc1 (stereo not given),12.1%
19,Cc1ccc(C(=O)NC2CCN(C(=O)Nc3ccccc3Cl)CC2)cc1,5.4%
20,CCCCC(O)(CCCC)C(=O)NN(C(=O)CCl)c1ccccc1,-2.8%
21,CC(C(=O)N1CCN(c2ccccc2F)CC1)c1ccc([N+](=O)[O-])cc1 (stereo not given),1.2%
22,Cc1cc(S(=O)(=O)NC2CCCC2)ccc1-n1cnnn1,-8.5%
23,COc1cc(C2C(N3C(=O)c4ccccc4C3=O)C(=O)N2c2ccc(C)c(C)c2)cc(OC)c1OC (stereo not given),8.2%

row,SMILES,decrease of EGFP signal
1,O=C(c1ccc(Cl)cc1)N1N=C(c2ccccn2)CC1(O)C(F)(F)F (stereo not given),1.2%
2,Cc1ccc(-c2nc(CSCC(=O)NC3CCN(Cc4ccccc4)CC3)c(C)o2)cc1,-10%
3,COc1cc(NC(=O)c2ccc(-c3csc(C)n3)cc2)c(OC)cc1Cl,-15.5%
4,O=C(OCC(=O)N1CCN(C(=O)c2ccco2)CC1)c1cccc(O)c1,2.2%
5,COc1cccc(NC(=O)NCCN2CCCCC2)c1,-6.2%
6,CCCC1(C(=O)OCC)NC(c2ccc(N(C)C)cc2)C2C(=O)N(c3ccc4c(c3)OCCO4)C(=O)C21 (stereo not given),-13.2%
7,CCCN(CCC)c1nc2c(C)cccn2c(=O)c1/C=C1/SC(=S)N(Cc2ccco2)C1=O,-656%
8,Cc1c(S(=O)(=O)N2CC(C)CC(C)C2)c(=O)n(C)c(=O)n1C (stereo not given),4.7%
9,Cc1ccc(NC(=O)CSc2nnc(CNC(=O)c3ccccc3F)o2)cc1Cl,-13%
10,O=C(C[n+]1cc(Br)cc2ccccc21)c1ccc(F)cc1,-1.9%
11,Cc1cccc(NC(=O)c2ccc([N+](=O)[O-])o2)c1,1.2%
12,COc1ccc(OC)c(CCNC(=O)CCn2ccc3cc(S(=O)(=O)N4CCCC4)ccc32)c1,1%
13,CC(Sc1nnnn1C)C(=O)NC(=O)NC1CCCCC1 (stereo not given),12.9%
14,Cn1nccc1C(=O)NC1CCCc2c1cnn2-c1ccc(F)cc1F (stereo not given),-26.2%
15,Cc1nn(-c2ccccc2)c(Cl)c1/C=N/NC(=O)c1nn(C)cc1[N+](=O)[O-],-5.8%
16,CC(C)c1ccc(S(=O)(=O)N2CCC3(CC2)OCCO3)cc1,0.3%
17,C/C(=N\NC(=O)c1ccc2ccccc2c1)c1cccnc1,-18.3%
18,NC(=O)CC(NC(=O)Cc1ccc(Br)cc1)c1ccc(NC2CC3CCC2C3)c([N+](=O)[O-])c1 (stereo not given),3.9%
19,COCCNC(=O)CSc1nc2sccc2c(=O)n1-c1ccccc1,-15.6%
20,CC(=O)c1cccc(NC(=O)CN2C(=O)c3cccnc3Oc3ccc(Cl)cc32)c1,-7.6%
21,O=C(COc1cccc(Cl)c1)NCc1ccccc1,-3.1%
22,O=C(CCc1nnc(Cc2ccc3c(c2)OCO3)o1)NCCc1ccccc1Cl,-7.8%
23,COc1cccc(NC(=O)N2CCCC2C(=O)NC2CCCCC2)c1 (stereo not given),-18.1%

row,SMILES,decrease of EGFP signal
1,Nc1nnc2c(C(F)(F)F)nc3ccccc3n12,-5.5%
2,COc1cc(OC)cc(C(=O)NCCCn2ccnc2)c1,1.6%
3,O=C(O)c1ccccc1C(=O)NC1=NN(c2ccccc2)CC1,13.1%
4,CC(=O)N1CCOc2ccc(S(=O)(=O)N3CCC(C(=O)Nc4ccccc4F)CC3)cc21,11.8%
5,COc1ccc(OC)c(C(=O)NC(CC(N)=O)c2ccc(N3CCC(N4CCCCC4)CC3)c([N+](=O)[O-])c2)c1 (stereo not given),-7.7%
6,N#CC(C#N)=CN=c1ccn(Cc2ccc(Cl)cc2Cl)cc1,-1.4%
7,Cc1nc(-c2ccc(F)cc2)c(CC(=O)N2CCN(S(=O)(=O)c3ccc(F)cc3)CC2)s1,5.1%
8,CC(C)(C)c1ccc(C(=O)N2CCN(CCNC(=O)C(=O)Nc3ccc(F)cc3)CC2)cc1,-21.5%
9,NC(=O)c1cc(S(=O)(=O)N2CCCC2)ccc1OCc1ccc(F)cc1,-4.5%
10,C=CCNC(=O)COC(=O)CNC(=O)c1cc(Cl)cc([N+](=O)[O-])c1,32% (active)
11,CC1CCN(C(=O)c2ccccc2NC(=O)Cc2ccccc2)CC1,-1.7%
12,CC1CN(S(=O)(=O)c2cccc(C(F)(F)F)c2)CN1C(=O)N1CCOCC1 (stereo not given),-19%
13,Nc1c(N(CCO)C(=O)C2CCCCC2)c(=O)[nH]c(=O)n1Cc1ccccc1,-13.9%
14,O=C(O)CCCCCCCCc1cn(CN2C(=O)c3ccccc3C2=O)nn1,-13.1%
15,COc1ccc(NS(=O)(=O)c2ccc(N3CCN(CCO)CC3)c([N+](=O)[O-])c2)cc1,-28.7%
16,Cc1ccc(OCC(=O)Nc2ccccc2C(=O)NC2CC2)cc1C,1.1%
17,CC(C)NC(=O)N1CCN(c2ccncc2S(=O)(=O)N2CCCCC2)CC1,5.9%
18,O=Cc1c(NCCCN2CCCC2=O)c2ccccc2[nH]c1=O,-1.8%
19,CC(C)(C)OC(=O)NC(Cc1ccccc1)C(=O)NC(CSC1CCCCO1)C(=O)NN (stereo not given),1%
20,CCCN(CCC)S(=O)(=O)c1ccc(C(=O)N2CC3CCC(CC3)C2)cc1,-5.7%
21,O=C(CCCCCn1c(=S)[nH]c2ccsc2c1=O)NC1CCCCC1,1.2%
22,COc1cccc(OCC(O)CNC(=O)c2oc3c(C)c(C)ccc3c2C)c1 (stereo not given),-15.6%
23,COc1ccc(C2Nc3ccccc3C(=O)N2c2ccc(Cl)cc2)cc1Cn1cc([N+](=O)[O-])cn1 (stereo not given),-4.3%

row,SMILES,decrease of EGFP signal
1,CCCCC(=O)Nc1nnc(S(=O)(=O)N(C)Cc2ccco2)s1,0.2%
2,COc1ccccc1N(CC(=O)NC1CCCC1)C(=O)C1(C)CC(=O)N=C2C=CC(C)=CN21 (stereo not given),-13.7%
3,NC(=O)c1ccc(Nc2ccc3c(c2)CCC3)c([N+](=O)[O-])c1,-5%
4,CS/C(=C\C(=O)c1ccco1)Nc1ccccc1Cl,-2.4%
5,O=C(NCCc1ccccc1)c1ccc2c(c1)N(Cc1ccccc1)CCS2,5.5%
6,COCCCNc1nc2c(-c3cccc(C)c3)nnn2c2ccc(Cl)cc12,-12%
7,COc1cc(CCC(=O)Nc2ccncc2Cl)cc(OC)c1OC,-2.4%
8,CC(=O)[C@@]12O[C@@H]1C[C@H]1[C@@H]3CC[C@H]4C[C@@H](O)CC[C@]4(C)[C@H]3CC[C@@]12C,-26.4%
9,CC(=O)N1c2ccc(S(=O)(=O)N3CCCC(C(=O)NCc4ccc(Cl)cc4)C3)cc2CC1C (stereo not given),-5.2%
10,COc1ccc(C(=O)C2CCCN(S(=O)(=O)c3cccc(C)c3)C2)c(C)c1 (stereo not given),-15.7%
11,CCOC(=O)c1c(S(=O)(=O)NCC(=O)Nc2ccc(C)cc2)c(C)n(C)c1C,3.3%
12,Cc1nc2nc(SCC(=O)Nc3cccc(F)c3)[nH]c2cc1Br,-0.1%
13,Cc1cc(C)cc(OCC(=O)Nc2cc(NC(=O)COc3cc(C)cc(C)c3)cc(C(=O)O)c2)c1,13.4%
14,CN(Cc1ccccc1Cl)C(=O)C1CCC(=O)N(CCc2cccc(F)c2)C1 (stereo not given),-8.9%
15,CCN1N=C(c2ccccc2)CCC1=O,5.6%
16,CCCn1c(NC(=O)C23CC4CC(CC(O)(C4)C2)C3)nc2ccccc21,0.5%
17,CCCCC(=O)Nc1c2c(nn1-c1ccc([N+](=O)[O-])cc1)CS(=O)(=O)C2,-0.5%
18,O=C(O)CCCCCNc1ncnc2ccc(Br)cc12,-16.6%
19,CC(C)CCOc1ccc(C(=O)C[N+]2(C)CCOCC2)cc1,-10%
20,C=C(C)C(=O)O[C@H]1C/C(C)=C\C(=O)/C=C(\C)[C@H](O)[C@@H]2OC(=O)C(=C)[C@@H]21,-31.6%
21,COc1ccc(NC(=O)CSc2nc(SC)ns2)c(OC)c1,-9.3%
